The values that follow come from PubChem BioAssay (NCI).

This is part of a sample that, as a whole, favours compounds with a hit. Of some 79,000 tested, about 15% had one in any assay. Unmarked numbers belong to inactive results. Active and inactive are the calls of the source. No stated cut-off is given here; in the data, active means growth inhibition above about 70%; inactive means the rest.

A short description of experiment [1]: NCI Yeast Anticancer Drug Screen. Data for the rad50 strain (AID 155).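 Further: 0% = growth of vehicle-only cultures of the same strain.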 Conditions: S. cerevisiae rad50 strain growth inhibition, active compounds read high. The essentials: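 A DNA repair-deficient yeast mutant serves as the test organism; compound-induced growth inhibition is calculated against vehicle-treated cells.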
Experiment [2] in a line: NCI Yeast Anticancer Drug Screen. Data for the mec2-1 strain (AID 157). Conditions: S. cerevisiae mec2-1 strain, active compounds read high. The essentials:
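Yeast mec2-1 mutant treated with compound. Readout: growth inhibition vs vehicle controls.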

Experiment [3] can be described thus: NCI Yeast Anticancer Drug Screen. Data for the sgs1 mgt1 strain (AID 161).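 Further: 0% = growth of cultures given vehicle only.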 To be noted: S. cerevisiae sgs1 mgt1 strain, active compounds read high. The essentials:
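Mutant yeast exposed to compound; growth scored against vehicle-only wells.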

Experiment [4] can be described thus: NCI Yeast Anticancer Drug Screen. Data for the cln2 rad14 strain (AID 165).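 Further: 0% = growth equal to vehicle treated cultures.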 To be noted: S. cerevisiae cln2 rad14 strain, active compounds read high. The essentials:
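cln2 rad14 yeast strain; compound exposure; growth inhibition read vs vehicle controls.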

Experiment [5] in a line: NCI Yeast Anticancer Drug Screen. Data for the bub3 strain (AID 167). To be noted: S. cerevisiae bub3 mutant strain, active compounds read high. The essentials:
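Inhibition values come from growth of compound-treated mutant yeast normalised to vehicle-treated controls.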

A short description of experiment [6]: NCI Yeast Anticancer Drug Screen. Data for the mlh1 rad18 strain (AID 175). To be noted: S. cerevisiae mlh1 rad18 strain growth inhibition, active compounds read high. The essentials: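 Yeast w/ defined DNA-repair lesions; compound exposure; growth vs vehicle controls → % inhibition.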
Setting [7] is: at 5.0 µM (retest, dose inferred, filed as 0.5).
Where [8] appears, read: at 50.0 µM (retest, dose inferred, filed as 5.0).

Regarding `O=C1NC(Cc2ccccc2)C(=O)O1` (configuration not stated), the growth inhibition in experiment [1] (setting [7]) is 0%; in experiment [1] (setting [8]) it was -6%; in experiment [1] (at 50.0 µM) it was -2.1%; in experiment [2] (setting [7]), -2%; in experiment [2] (setting [8]), -3%; in experiment [2] (at 50.0 µM), 3.35%. The growth inhibition in experiment [3] (setting [7]) was -3%; in experiment [3] (setting [8]), 13%; in experiment [3] (at 50.0 µM), 11.1%; in experiment [4] (setting [7]) it was -11%; in experiment [4] (setting [8]), 6%; in experiment [4] (at 50.0 µM), -13.8%. In addition, the growth inhibition in experiment [5] (setting [7]) is -1%; in experiment [5] (setting [8]), -2%; in experiment [5] (at 50.0 µM), 43.9%; in experiment [6] (setting [7]) it was -1%; in experiment [6] (setting [8]) it was -6%; in experiment [6] (at 50.0 µM), 4.25%.
For the compound `c1ccc2c(c1)C[N+]1(CCCCCCC1)C2`, the growth inhibition is 19% in experiment [1] (setting [7]); 51% in experiment [1] (setting [8]); 74.2% (active) in experiment [1] (at 50.0 µM); 6% in experiment [2] (setting [7]); 64% in experiment [2] (setting [8]); 72.7% (active) in experiment [2] (at 50.0 µM). Further, the growth inhibition was -2% in experiment [3] (setting [7]); 77% (active) in experiment [3] (setting [8]); 69.9% in experiment [3] (at 50.0 µM); -14% in experiment [4] (setting [7]); 25% in experiment [4] (setting [8]); 53.6% in experiment [4] (at 50.0 µM). The growth inhibition in experiment [5] (setting [7]) was -3%; in experiment [5] (setting [8]), 36%; in experiment [5] (at 50.0 µM), 58.9%; in experiment [6] (setting [7]) it was 6%; in experiment [6] (setting [8]) it was 88% (active); in experiment [6] (at 50.0 µM), 65.8%.
With `CCc1[nH]c2ccccc2c1N1C(=O)CC2(CCN(Cc3ccccc3)CC2)CC1=O`, the growth inhibition in experiment [1] (setting [7]) is -4%; in experiment [1] (setting [8]), 1%; in experiment [1] (at 50.0 µM), 32.1%; in experiment [2] (setting [7]) it was 1%; in experiment [2] (setting [8]), 25%; in experiment [2] (at 50.0 µM), 6.25%. In addition, the growth inhibition in experiment [3] (setting [7]) is -75%; in experiment [3] (setting [8]), 23%; in experiment [3] (at 50.0 µM) it was 32.4%; in experiment [4] (setting [7]), -1%; in experiment [4] (setting [8]), 2%; in experiment [4] (at 50.0 µM), 3.7%. The growth inhibition is -6% in experiment [5] (setting [7]); 8% in experiment [5] (setting [8]); 35.5% in experiment [5] (at 50.0 µM); -6% in experiment [6] (setting [7]); 10% in experiment [6] (setting [8]); 19.7% in experiment [6] (at 50.0 µM).
Regarding `CCCCCCCCCCCCCCCCN(C)c1ccc(S(=O)(=O)O)cc1[N+](=O)[O-]`, the growth inhibition was 43% in experiment [1] (setting [7]); 67% in experiment [1] (setting [8]); 85.5% (active) in experiment [1] (at 50.0 µM); 37% in experiment [2] (setting [7]); 71% (active) in experiment [2] (setting [8]); 89% (active) in experiment [2] (at 50.0 µM). For the same compound, the growth inhibition in experiment [3] (setting [7]) was 50%; in experiment [3] (setting [8]), 62%; in experiment [3] (at 50.0 µM), 90.5% (active); in experiment [4] (setting [7]), 24%; in experiment [4] (setting [8]), 48%; in experiment [4] (at 50.0 µM), 68.6%. Moreover, the growth inhibition is 60% in experiment [5] (setting [7]); 79% (active) in experiment [5] (setting [8]); 88.3% (active) in experiment [5] (at 50.0 µM); 59% in experiment [6] (setting [7]); 73% (active) in experiment [6] (setting [8]); 80.1% (active) in experiment [6] (at 50.0 µM).
With `CC(=O)OC1CCC2(C)C(CCC3C4=CCC(C5COC(=O)C5)C4(C)CCC32)C1` (configuration not stated), the growth inhibition in experiment [1] (setting [7]) is -1%; in experiment [1] (setting [8]), 79% (active); in experiment [1] (at 50.0 µM), 77.2% (active); in experiment [2] (setting [7]), 17%; in experiment [2] (setting [8]) it was 94% (active); in experiment [2] (at 50.0 µM), 61.5%. The growth inhibition in experiment [3] (setting [7]) is -5%; in experiment [3] (setting [8]), 88% (active); in experiment [3] (at 50.0 µM), 84.7% (active); in experiment [4] (setting [7]), -2%; in experiment [4] (setting [8]), 89% (active); in experiment [4] (at 50.0 µM), 63.1%. Further, the growth inhibition in experiment [5] (setting [7]) is 4%; in experiment [5] (setting [8]), 91% (active); in experiment [5] (at 50.0 µM), 59.8%; in experiment [6] (setting [7]), 11%; in experiment [6] (setting [8]), 90% (active); in experiment [6] (at 50.0 µM) it was 78.1% (active).
`CCCCCCCCCCCC[N+](C)(C)C` (tested in a mixture with another compound): the growth inhibition in experiment [1] (setting [7]) was -7%; in experiment [1] (setting [8]), 99% (active); in experiment [1] (at 50.0 µM) it was 67.9%; in experiment [2] (setting [7]), 5%; in experiment [2] (setting [8]), 99% (active); in experiment [2] (at 50.0 µM), 93.8% (active). Besides, the growth inhibition in experiment [3] (setting [7]) is -4%; in experiment [3] (setting [8]), 98% (active); in experiment [3] (at 50.0 µM) it was 49.2%; in experiment [4] (setting [7]), 5%; in experiment [4] (setting [8]), 98% (active); in experiment [4] (at 50.0 µM), 10.6%. The growth inhibition in experiment [5] (setting [7]) is 20%; in experiment [5] (setting [8]) it was 99% (active); in experiment [5] (at 50.0 µM) it was 88.5% (active); in experiment [6] (setting [7]), 0%; in experiment [6] (setting [8]), 98% (active); in experiment [6] (at 50.0 µM), 64%.
`O=[N+]([O-])c1cc(C(F)(F)F)cc([N+](=O)[O-])c1N1CCCC(n2cccc2)C1` (configuration not stated): the growth inhibition in experiment [1] (setting [7]) is -11%; in experiment [1] (setting [8]), 21%; in experiment [1] (at 50.0 µM), 34.6%; in experiment [2] (setting [7]) it was -6%; in experiment [2] (setting [8]) it was 19%; in experiment [2] (at 50.0 µM), 45.8%. In addition, the growth inhibition is -4% in experiment [3] (setting [7]); 26% in experiment [3] (setting [8]); 58.3% in experiment [3] (at 50.0 µM); 7% in experiment [4] (setting [7]); 28% in experiment [4] (setting [8]); 34.1% in experiment [4] (at 50.0 µM). Also, the growth inhibition in experiment [5] (setting [7]) was -9%; in experiment [5] (setting [8]), 55%; in experiment [5] (at 50.0 µM), 71.2% (active); in experiment [6] (setting [7]), 1%; in experiment [6] (setting [8]), 33%; in experiment [6] (at 50.0 µM) it was 47.9%.
For `CN(C)C(=S)/N=c1\sn(C)/c(=N\C(=S)N(C)C)n1C`, the growth inhibition in experiment [1] (setting [7]) is -30%; in experiment [1] (setting [8]), -14%; in experiment [1] (at 50.0 µM), -0.5%; in experiment [2] (setting [7]), -11%; in experiment [2] (setting [8]) it was -11%; in experiment [2] (at 50.0 µM) it was -5.9%. The growth inhibition is 5% in experiment [3] (setting [7]); 7% in experiment [3] (setting [8]); -5.6% in experiment [3] (at 50.0 µM); -27% in experiment [4] (setting [7]); -36% in experiment [4] (setting [8]); -75.8% in experiment [4] (at 50.0 µM). Further, the growth inhibition was -13% in experiment [5] (setting [7]); -17% in experiment [5] (setting [8]); 0.6% in experiment [5] (at 50.0 µM); -7% in experiment [6] (setting [7]); -8% in experiment [6] (setting [8]); 19.8% in experiment [6] (at 50.0 µM).
Turning to `CCC1=C(c2ccc(OC(C)=O)cc2)Cc2cc(OC(C)=O)ccc21`, the growth inhibition was -14% in experiment [1] (setting [7]); 64% in experiment [1] (setting [8]); -4.5% in experiment [1] (at 50.0 µM); -13% in experiment [2] (setting [7]); 67% in experiment [2] (setting [8]); -9% in experiment [2] (at 50.0 µM). Besides, the growth inhibition in experiment [3] (setting [7]) was -3%; in experiment [3] (setting [8]), 72% (active); in experiment [3] (at 50.0 µM) it was 5.55%; in experiment [4] (setting [7]) it was -9%; in experiment [4] (setting [8]), 79% (active); in experiment [4] (at 50.0 µM) it was 4%. The growth inhibition was -3% in experiment [5] (setting [7]); 83% (active) in experiment [5] (setting [8]); 26% in experiment [5] (at 50.0 µM); -13% in experiment [6] (setting [7]); 84% (active) in experiment [6] (setting [8]); 4.55% in experiment [6] (at 50.0 µM).
